# Activity calls are given as the source filed them. Rule for the calls: active = hit-call score of the fitted dose curve at least 0.9, where 1 is the maximum; inactive = score below 0.9.
# Assay: CCTE_Harrill_HTTr_Viability_MCF7: CCTE's 6-hour Cell Viability Assessment for the High-Throughput Transcriptomics (HTTr) Platform, in MCF-7 cells cultured in DMEM + 10% fetal bovine serum, Harrill Lab (AID 2284010)
# Summary of the method: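 Membrane integrity was scored by high-content imaging of propidium iodide dye exclusion after a 6 h exposure across an eight-point dilution series. Data were fitted bidirectionally relative to DMSO as negative control and baseline.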
row,Structure (SMILES),outcome
1,c1ccc2c(c1)ccc1ccccc12,inactive
2,C=C(C)C(=O)OCCC(F)(F)C(F)(F)C(F)(F)C(F)(F)C(F)(F)C(F)(F)F,inactive
3,CCCCCCCCOC(=O)CCCCCCCCC(=O)OCCCCCCCC,inactive
4,CCCCCCC(=O)O,inactive
5,O=C(/C=C/c1ccc(O)cc1)CC(=O)/C=C/c1ccc(O)cc1,inactive
6,OCCC(F)(F)C(F)(F)C(F)(F)C(F)(F)C(F)(F)C(F)(F)C(F)(F)C(F)(F)F,inactive
7,Nc1cccc2c(N)cccc12,inactive
8,COCC(C)OCC(C)O (stereo unspecified),inactive
9,COC(=O)CCCCC(=O)OC,inactive

# Assay: CCTE_Harrill_HTTr_Apoptosis_MCF7: CCTE's 6-hour Apoptosis Assessment for the High-Throughput Transcriptomics (HTTr) Platform, in MCF-7 cells cultured in DMEM + 10% fetal bovine serum, Harrill Lab (AID 2284011)
# Summary of the method: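 Cells are dosed with test chemicals at eight concentrations and imaged 6 hours later for caspase-3/7 activity using a green fluorogenic detection reagent. Activity is fitted in both directions against DMSO controls.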
row,Structure (SMILES),outcome
1,CCN(CC)CCNc1ccc(CNC=O)c2sc3ccc(OC)cc3c(=O)c12,inactive
2,Oc1cc2ccccc2c2ccccc12,inactive
3,OC1CCCCC1,inactive
4,CCCCC(CC)COC(=O)CCCCC(=O)OCc1ccccc1 (stereo unspecified),inactive
5,CCCCCCCCCCCCc1ccccc1S(=O)(=O)O,inactive
6,CCCCCCCCCCCCN1CCCC1=O,inactive
7,OC1CCC(C2CCCCC2)CC1 (stereo unspecified),inactive
8,COc1cc(CCC(=O)CC(=O)CCc2ccc(O)c(OC)c2)ccc1O,inactive
9,CC(C)(C)c1cccc(C(C)(C)C)c1O,inactive
10,CN1CCN(c2ccccc2/C=C2\SCCN(c3ccc(Cl)c(Cl)c3)C2=O)CC1,inactive
11,CC1=C(/C=C/C(C)=C/C=C/C(C)=C/C(=O)O)C(C)(C)CCC1,inactive
12,O=C(OCCOCCOC(=O)c1ccccc1)c1ccccc1,inactive
13,C[C@@H]1C[C@H]2[C@@H]3CCC4=CC(=O)C=C[C@]4(C)[C@@]3(F)[C@@H](O)C[C@]2(C)[C@@]1(O)C(=O)COP(=O)(O)O,inactive
14,c1ccc2c(c1)ccc1ccccc12,inactive
15,C=C(C)C(=O)OCCC(F)(F)C(F)(F)C(F)(F)C(F)(F)C(F)(F)C(F)(F)F,inactive
16,CCCCCCCCOC(=O)CCCCCCCCC(=O)OCCCCCCCC,inactive
17,CCCCCCC(=O)O,inactive
18,O=C(/C=C/c1ccc(O)cc1)CC(=O)/C=C/c1ccc(O)cc1,inactive
19,OCCC(F)(F)C(F)(F)C(F)(F)C(F)(F)C(F)(F)C(F)(F)C(F)(F)C(F)(F)F,inactive
20,Nc1cccc2c(N)cccc12,inactive
21,COCC(C)OCC(C)O (stereo unspecified),inactive
22,COC(=O)CCCCC(=O)OC,inactive

# Reference: PubChem BioAssay (EPA / NIEHS)
